Assay outcomes as filed in PubChem BioAssay.
Most compounds without a hit are left out; they make up all but 5.8% or so of the library.
TRPV1 potentiator – HTS Assay for Compounds that Act as Potentiators of the Vanilloid Receptor 1. TRPV1-expressing cells, Fluo-8 calcium influx, capsaicin EC20 potentiation. potentiation, % at 8.33 µM. AID 540277, 2011. 320,000 compounds, 0.02% hits. Transient receptor potential cation channel subfamily V member 1 (Homo sapiens), Q8NER1; in the data active means potentiation above about 80%; inconclusive means between about 30% and that limit
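Fluo-8 calcium influx in TRPV1-expressing cells, kinetic read (ex 480/em 520 nm). Compound added and read 3 min for agonist activity, followed by capsaicin at EC20 final and 2 min further read for enhancement.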
uPA generation – qHTS for Inhibitors of Cell Surface uPA Generation. cell surface uPA generation assay, qHTS. Potency, µM (doses to about 38.3 µM), usual class: inhibitors. AID 540303, 2011. 330,000 compounds, 0.31% hits; active means well fitted inhibition curve with a large enough effect; inconclusive means small, poorly fitted or top-dose-only effect; inactive means no such curve, though single readings can be large or run the other way; tested in mouse RAW 264.7 cells; further: nearly all actives have a fitted effect of over 55% in size
VP16 counter – VP16 counterscreen qHTS for inhibitors of ROR gamma transcriptional activity. Potency, µM (highest dose often 53.6 µM), actives largely listed as inhibitors. AID 2546, 2010. 310,000 compounds, 3.5% hits. Drosophila S2 Gal4-VP16 UAS-luciferase, luminescence, 20 h;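 further: Gal4-VP16 expression switched on by copper sulfate through the metallothionein promoter; nearly all actives have a fitted effect of over 50% in size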
TRPV1 agonist – HTS Assay for Compounds that Act as Agonists of the Vanilloid Receptor 1 | 320,000 compounds, 0.19% hits | activation, % at 8.33 µM | TRPV1-expressing cells, Fluo-8 calcium influx, agonist mode; in the data active means activation above about 80%; inconclusive means between about 30% and that limit
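Fluo-8 calcium influx in TRPV1-expressing cells, kinetic read (ex 480/em 520 nm). Compound added and read 3 min for agonist activity, followed by capsaicin at EC20 final and 2 min further read for enhancement.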
RORg inh – qHTS for inhibitors of ROR gamma transcriptional activity; Nuclear receptor ROR-gamma (Mus musculus), P51450; Drosophila S2 Gal4-RORgamma UAS-luciferase reporter, 20 h; Potency, µM (doses to about 53.6 µM), usual class: inhibitors; 310,000 compounds, 5.4% hits; further: nearly all actives have a fitted effect of over 60% in size
Target sequence (P51450 whole entry, looked up, the tested form may be a part): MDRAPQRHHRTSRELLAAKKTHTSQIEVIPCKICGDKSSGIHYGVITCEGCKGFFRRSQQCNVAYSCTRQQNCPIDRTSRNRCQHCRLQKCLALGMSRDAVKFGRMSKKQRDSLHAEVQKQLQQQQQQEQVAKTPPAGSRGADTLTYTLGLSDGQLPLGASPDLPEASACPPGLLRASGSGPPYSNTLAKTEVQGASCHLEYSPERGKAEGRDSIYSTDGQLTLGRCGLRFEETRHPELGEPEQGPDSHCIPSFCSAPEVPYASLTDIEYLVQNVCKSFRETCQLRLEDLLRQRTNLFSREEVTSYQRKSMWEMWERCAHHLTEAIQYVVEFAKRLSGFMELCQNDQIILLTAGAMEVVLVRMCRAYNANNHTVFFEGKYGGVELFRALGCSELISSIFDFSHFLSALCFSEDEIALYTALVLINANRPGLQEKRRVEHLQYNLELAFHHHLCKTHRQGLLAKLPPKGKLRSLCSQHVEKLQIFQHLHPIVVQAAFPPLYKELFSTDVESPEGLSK
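Using a luciferase readout, inhibitors were identified by reduced reporter activity in Drosophila cells coexpressing a copper-inducible Gal4–ROR gamma fusion and UAS-driven Photinus luciferase, incubated 20 hr after 700 uM copper sulfate.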
Each line names hits and unclear results; the compound was inactive in the other large screens; ! = not confirmed by another sample. Unless noted, the call rests on the fitted dose curve; in most records, active means well fitted curve in the direction sought with a large enough effect; inconclusive means small, poorly fitted or top-dose-only effect, or another doubt; inactive means no such curve, though single readings can be large; an effect the other way counts as inactive or inconclusive.

CCc1cc2c3c(c1)C1(C(=O)N3C(C)(C)C=C2C)C(C#N)=C(N)Oc2[nH]c(=O)[nH]c(=O)c21 (stereo unspecified)	VP16 counter inconclusive
COC(=O)CSc1nnc(CNC(=O)c2ccc(OC)c(OC)c2)n1C	none
O=C(Nc1ccc(O)c2c(=O)cc(-c3ccccc3Cl)oc12)c1cc(Cl)cc(Cl)c1	none (no result: TRPV1 potentiator, uPA generation, TRPV1 agonist)
CCOc1ccccc1N(C(=O)CNC(=O)c1ccco1)C(C(=O)NC1CCCC1)c1ccncc1 (stereo unspecified)	none (no result: uPA generation)
Cc1ccc(-c2noc(CSc3ccccc3)n2)cc1	VP16 counter 2µM, RORg inh inconclusive
CCOC(=O)c1ccc(NC(=S)N2CCN(CCN=CC3=C(O)CC(C)(C)CC3=O)CC2)cc1	VP16 counter inconclusive, RORg inh 12.6µM
CC1CCCCN1CCCn1c(=S)[nH]c2ccccc2c1=O (stereo unspecified)	none
CC[C@H]1C(c2cccc(C)c2)=NN(c2ccccc2)[C@@H]1CO	none (no result: TRPV1 potentiator, uPA generation, TRPV1 agonist)
COc1cc(C(=O)N(C)CC(=O)Nc2cccc(F)c2)ccc1OCc1ccccc1	none (no result: VP16 counter, RORg inh)
Cc1cc(O)c(NC(=S)NC(=O)c2ccc(-c3ccc(Cl)cc3)o2)cc1C	VP16 counter 5µM, RORg inh 3.2µM
COc1ccc(N(CC(O)CN2CCOCC2)S(=O)(=O)c2ccccc2)cc1 (stereo unspecified)	none
Cc1ccc(C#N)c(SCC(=O)Nc2nccs2)n1	uPA generation 6.31µM
COc1ccc(NC2CCCN(C(=O)c3cc(C)nc4cc(F)ccc34)C2)cc1 (stereo unspecified)	TRPV1 agonist inconclusive
Cc1cc(S(=O)(=O)NCc2ccccc2)ccc1OCC(=O)Nc1cccc([N+](=O)[O-])c1	VP16 counter 11.2µM
C/C(=N\N=C(/N)SC1CC(=O)N(c2ccccc2)C1=O)c1cccs1 (stereo unspecified)	RORg inh inconclusive
CC(=O)c1ccc(-c2ccc(C3C4C=CCCC4(C)C(=O)N3Cc3ccccc3)c(F)c2)cc1 (stereo unspecified)	none (no result: TRPV1 potentiator, uPA generation, TRPV1 agonist)
Cc1ccc(C)c(-n2c(-c3csc(C)c3)n[nH]c2=S)c1	TRPV1 potentiator inconclusive, VP16 counter 5.6µM, RORg inh 3.2µM (no result: uPA generation)
COc1ccc(C(NC(=O)c2cccnc2)c2cc(Cl)c3cccnc3c2O)cc1OC (stereo unspecified)	VP16 counter 3.98µM, RORg inh 2µM
COc1ccc(/C=N\NC(=O)C2=NNC(=O)C2C)cc1 (stereo unspecified)	VP16 counter 3.2µM, RORg inh 13µM (no result: TRPV1 potentiator, TRPV1 agonist)
COc1ccc(O)c(C(=O)CC(=O)c2ccccc2)c1	VP16 counter 13µM, RORg inh 7.1µM (no result: uPA generation)
CCOC(=O)Cc1cc(=O)n2[nH]cc(-c3cccc(Br)c3)c2n1	VP16 counter inconclusive, RORg inh 13µM
O=c1c2ccccc2[nH]c(=S)n1C1CCCCC1	VP16 counter 2.8µM, RORg inh 0.89µM
COCCN(C(=O)COC(=O)Cc1ccc(Cl)cc1Cl)c1c(N)n(Cc2ccccc2)c(=O)[nH]c1=O	none (no result: VP16 counter, RORg inh)
O=C(/C=C/c1ccccc1Cl)Nc1ccccc1	VP16 counter inconclusive, TRPV1 agonist inconclusive, RORg inh 2µM
CC(C)CC1NC(=O)N(CC(=O)Nc2ccc3c(c2)OCCO3)C1=O (stereo unspecified)	none (no result: VP16 counter, RORg inh)
CCNS(=O)(=O)c1ccc(Br)c(C(=O)OC(C)C(=O)NCC2CCCCC2)c1 (stereo unspecified)	none (no result: VP16 counter, RORg inh)
NS(=O)(=O)c1ccc(CNc2ncnc3sccc23)cc1	none
Cc1cccc(/C(N)=N/OC(=O)c2ccc(F)cc2)c1	VP16 counter 22.4µM, RORg inh 8.91µM
O=C(NS(=O)(=O)c1ccc(F)cc1)O[C@@H]1C(=O)c2cc(Br)ccc2O[C@H]1c1ccc2c(c1)OCO2	none (no result: TRPV1 potentiator, uPA generation, TRPV1 agonist)
O=C(Cn1cc(C(F)(F)F)cc(Cl)c1=O)Nc1cccc(S(=O)(=O)N2CCCCC2)c1	none (no result: VP16 counter, RORg inh)
CCc1cc(-c2n[nH]c(=S)n2C(C)c2ccccc2)cs1 (stereo unspecified)	none (no result: uPA generation)
O=C(NC(=S)Nc1ccccc1F)C1CCCCC1	VP16 counter 7.9µM, RORg inh 8.9µM (no result: uPA generation)
O=C(Cc1c[nH]c2ccccc12)N/N=C/c1ccccc1O	uPA generation inconclusive, VP16 counter 10µM, RORg inh 2.2µM
S=c1[nH]nc(COc2ccccc2)n1Cc1ccccc1	VP16 counter 6.3µM, RORg inh 1.6µM
CN(C)S(=O)(=O)c1ccc(C(=O)Nc2cc3c(cc2C(=O)O)OCCCO3)cc1	none
O=C(c1cccc(F)c1)N1CCC2(CC1)CN(c1cccc(-c3ccccc3)c1)C2	VP16 counter inconclusive (no result: TRPV1 potentiator, uPA generation, TRPV1 agonist)
O=C(Nc1cc(Cl)cc(Cl)c1)c1ccno1	none
O=C(Nc1ccccc1)c1ccccc1NS(=O)(=O)c1ccc(Cl)s1	VP16 counter inconclusive, RORg inh inconclusive
CCCOC(=O)c1c(NC(=O)C2C3C=CC(C3)C2C(=O)O)sc2c1CCC(C)C2 (stereo unspecified)	none
Fc1ccccc1-c1csc(=Nc2cccnc2)n1CC1CCCO1 (stereo unspecified)	VP16 counter 7.1µM, RORg inh inconclusive
O=C(NCC(c1ccco1)N1CCc2ccccc21)C(=O)Nc1ccc(F)cc1F (stereo unspecified)	TRPV1 potentiator inconclusive, uPA generation 3.2µM, TRPV1 agonist inconclusive (no result: VP16 counter, RORg inh)
O=c1[nH]c(N/N=C/c2cc3c(cc2[N+](=O)[O-])OCO3)nc2ccccc12	none
OC1CCCN(C(=S)NCc2ccccc2)C1 (stereo unspecified)	none
COc1ccc(CC2C(=O)NC(C)C(=O)N(C)C3Cc4ccc(cc4)Oc4cc(ccc4O)CC(C(=O)NC(C)C(=O)NC(C)C(=O)N2C)N(C)C3=O)cc1 (stereo unspecified)	none (no result: TRPV1 potentiator, VP16 counter, TRPV1 agonist, RORg inh)
Cc1ccn(-c2n[nH]c(C)c2[N+](=O)[O-])n1	RORg inh 13µM
S=C(NCc1ccc(Cl)cc1)Nc1ccccc1Cl	VP16 counter inconclusive, RORg inh 12.6µM
O=C(NC1=NCCS1)C1COc2ccccc2O1 (stereo unspecified)	VP16 counter 4.5µM, RORg inh 6.3µM
CC(=O)c1ccc(N2CCN(C(=O)Nc3ccc(C(C)C)cc3)CC2)cc1	TRPV1 agonist 100, RORg inh inconclusive
Cc1ccc(/C=N/Nc2nc(Cl)c(Cl)cc2Cl)s1	VP16 counter inconclusive, RORg inh 11µM
Cc1cccc(-c2noc(CCCC(=O)Nc3cccnc3)n2)c1	VP16 counter inconclusive (no result: TRPV1 potentiator, TRPV1 agonist)
C=CCn1c(-c2ccc(S(=O)(=O)N3CCOCC3)cc2)csc1=Nc1ccccc1	VP16 counter 14µM
Cc1ccccc1NC(=S)NCc1ccco1	VP16 counter inconclusive, RORg inh 13µM
CCCCCC(C)NC(=O)CN1C(=O)NC(C)(c2ccc3ccccc3c2)C1=O (stereo unspecified)	VP16 counter 12.6µM, RORg inh 5.01µM
